Assay results: PubChem BioAssay (NCI)
Where “and” joins values, the source holds several entries; their conditions need not be identical. Equal values may be shown once. About 83,000 compounds went through this panel and 20% of them were active in at least one assay; those are over-represented in the sample as a whole.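 Negative percent growth values reflect cell death: -40 means 40% of the cells present at the start died, and -100 means all died.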 Calls of active or inactive are those of the source. How the source made its calls: active means growth percent below 10; inactive means the rest.

Columns and labels:
Test in all cases: NCI-60 one-dose screen, 48 h (100 = growth as untreated, 0 = no growth, -100 = all killed)
HCT-15 colon = conditions: 10 µM unless noted
HT29 colon = conditions: 10 µM unless noted
SNB-75 CNS = conditions: 10 µM unless noted
SNB-19 CNS = conditions: 10 µM unless noted
U251 CNS = conditions: 10 µM unless noted
PC-3 prostate = conditions: 10 µM unless noted
SK-MEL-5 melanoma = conditions: 10 µM unless noted
UACC-62 melanoma = system: UACC-62 melanoma
LOX IMVI melanoma = conditions: 10 µM unless noted
SK-MEL-28 melanoma = conditions: 10 µM unless noted
SK-MEL-2 melanoma = conditions: 10 µM unless noted
EKVX NSCLC = conditions: 10 µM unless noted
SN12C renal = conditions: 10 µM unless noted
UO-31 renal = conditions: 10 µM unless noted
TK-10 renal = system: TK-10 renal
ACHN renal = conditions: 10 µM unless noted
CAKI-1 renal = conditions: 10 µM unless noted
A498 renal = conditions: 10 µM unless noted
CCRF-CEM leukemia = conditions: 10 µM unless noted
MOLT-4 leukemia = conditions: 10 µM unless noted

Measured: growth

CC1=CCC2C1CC=C(C)C(CC[C@H]1[C@@](C)(O)CCC3OC(C)(C)[C@H](OC(=O)c4ccccc4)CC[C@@]31C)C2(C)C (some centres undefined)
inactive: HCT-15 colon 81.9% | HT29 colon 76.6% | SNB-75 CNS 75.9% | SNB-19 CNS 105% | U251 CNS 61.2% | PC-3 prostate 26.2% | SK-MEL-5 melanoma 79.9% | UACC-62 melanoma; 10 µM unless noted 67.4% | LOX IMVI melanoma 67% | SK-MEL-28 melanoma 109% | SK-MEL-2 melanoma 81.3% | EKVX NSCLC 69.6% | SN12C renal 80.6% | UO-31 renal 80.8% | TK-10 renal; 10 µM unless noted 97.5% | ACHN renal 94.1% | CAKI-1 renal 67.7% | A498 renal 110% | CCRF-CEM leukemia 99.6%

Cc1cc(O)c2cc3c(O)c(O)ccc3cc2c1
inactive: HCT-15 colon 113% | HT29 colon 125% | SNB-75 CNS 127% | SNB-19 CNS 108% | U251 CNS 108% | PC-3 prostate 97.1% | SK-MEL-5 melanoma 94.8% | UACC-62 melanoma; 10 µM 114% | LOX IMVI melanoma 112% | EKVX NSCLC 106% | SN12C renal 112% | UO-31 renal 102% | TK-10 renal; 10 µM 115% | ACHN renal 106% | CAKI-1 renal 105% | A498 renal 103% | CCRF-CEM leukemia 118% | MOLT-4 leukemia 105%
active: UACC-62 melanoma; 100 µM -27.7% and -63.9% | TK-10 renal; 100 µM -14.3% and -64.8%

CNC(=O)c1c(NC(=O)c2ccc(C(C)C)cc2)sc2c1CCC(=O)C2
inactive: TK-10 renal; 10 µM unless noted 28.7%
active: HCT-15 colon -40.7% | HT29 colon 3.51% | SNB-75 CNS -11.9% | SNB-19 CNS 8.7% | U251 CNS -20.2% | PC-3 prostate -40% | SK-MEL-5 melanoma -71.4% | UACC-62 melanoma; 10 µM unless noted -54.7% | LOX IMVI melanoma 1.13% | SK-MEL-28 melanoma -32.1% | SK-MEL-2 melanoma -6.19% | EKVX NSCLC -4.35% | SN12C renal -10.8% | UO-31 renal -99.6% | ACHN renal -90.2% | CAKI-1 renal -9.28% | A498 renal -19.7% | CCRF-CEM leukemia 1.96%

COc1cc(NC(=O)CSc2nc3ccc(Cl)cc3c(=O)n2Cc2ccccc2)cc(OC)c1OC
inactive: HCT-15 colon 88.3% | HT29 colon 56.5% | SNB-75 CNS 53.4% | SNB-19 CNS 88.3% | U251 CNS 55.5% | PC-3 prostate 71.1% | SK-MEL-5 melanoma 45.5% | UACC-62 melanoma; 10 µM unless noted 43.2% | LOX IMVI melanoma 74.5% | SK-MEL-28 melanoma 78.2% | SK-MEL-2 melanoma 77.6% | EKVX NSCLC 83.2% | SN12C renal 88.5% | UO-31 renal 62.4% | TK-10 renal; 10 µM unless noted 72.9% | ACHN renal 57.6% | CAKI-1 renal 76.9% | A498 renal 11.7% | CCRF-CEM leukemia 93.8%

c1ccc2c(N=NSc3ncnc4nc[nH]c34)c3ccccc3nc2c1
active: HCT-15 colon -7.02% | HT29 colon 0.967% | SNB-75 CNS 2.72% | U251 CNS 8.63% | PC-3 prostate -1.78% | SK-MEL-5 melanoma -59.4% | UACC-62 melanoma; 10 µM unless noted -38.7% | LOX IMVI melanoma -46.6% | SK-MEL-28 melanoma -37.6% | SK-MEL-2 melanoma -23.6% | SN12C renal 4.81% | UO-31 renal 4.86% | ACHN renal -27.8% | A498 renal -8% | CCRF-CEM leukemia -4.86%
inactive: SNB-19 CNS 12.3% | EKVX NSCLC 16.7% | TK-10 renal; 10 µM unless noted 36.4% | CAKI-1 renal 19.7%

CCOc1cc(/C=N\NC(=O)C[N+](C)(C)C)ccc1O
inactive: HCT-15 colon 103% | HT29 colon 105% | SNB-75 CNS 106% | SNB-19 CNS 117% | U251 CNS 105% | PC-3 prostate 99.6% | SK-MEL-5 melanoma 105% | UACC-62 melanoma; 10 µM unless noted 111% | LOX IMVI melanoma 103% | SK-MEL-28 melanoma 117% | SK-MEL-2 melanoma 115% | EKVX NSCLC 98.7% | SN12C renal 109% | UO-31 renal 113% | TK-10 renal; 10 µM unless noted 105% | ACHN renal 103% | CAKI-1 renal 95.9% | A498 renal 115% | CCRF-CEM leukemia 98.5%

CCCCOc1nc2ccccc2cc1/C=C/c1cc(/C=C/c2cc3ccccc3nc2OCCCC)n(-c2ccccc2)n1
inactive: HCT-15 colon 116% | HT29 colon 93.5% | SNB-75 CNS 82.5% | SNB-19 CNS 97.3% | U251 CNS 99% | PC-3 prostate 93.1% | SK-MEL-5 melanoma 101% | UACC-62 melanoma; 10 µM unless noted 81.3% | LOX IMVI melanoma 95.9% | SK-MEL-28 melanoma 114% | SK-MEL-2 melanoma 101% | EKVX NSCLC 105% | SN12C renal 95.3% | UO-31 renal 75.2% | TK-10 renal; 10 µM unless noted 119% | ACHN renal 103% | CAKI-1 renal 88.3% | A498 renal 95.9% | CCRF-CEM leukemia 101%
